PrPC TRFRET: inhibitors of human cell surface prion protein PrPC; P04156; TR-FRET read-out; inhibition, % at 13.8 µM; 370,000 compounds, 0.43% hits; in the data active = inhibition above about 24%; also: 0% = median of the test wells and 100% = reference compound wells
BJeLR lethal: kills HRASV12-expressing BJeLR cells | BJeLR (HRASV12) viability, CellTiter-Glo ATP luminescence, 48 h | inhibition, % (concentration not given with the values) | 300,000 compounds, 0.17% hits; in the data active = inhibition above about 50%
Sa RN4220 lethal: S. aureus RN4220 growth inhibition; OD600, 16 h; inhibition, % (no concentration beside the values); 330,000 compounds, 0.33% hits; AID 1259311; in the data active = inhibition above about 85%;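 also: plate controls were untreated cells for no effect and reference antibiotic for full effect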
3CLpro inhibitor: SARS-CoV 3CLpro protease inhibition; P0C6X7; recombinant SARS-CoV 3CLpro, quenched FRET peptide cleavage; inhibition, % at 6 µM; 290,000 compounds, 0.14% hits; AID 1706; in the data active = inhibition above about 12%
ugtP null kill: growth inhibition of S. aureus ugtP deletion strain | 330,000 compounds, 0.54% hits | growth inhibition, % (no concentration beside the values) | AID 1259309 | S. aureus RN4220 ugtP deletion, OD600 growth, 16 h; in the data active = growth inhibition above about 68%;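 also: plate controls were untreated wells for no effect and antibiotic for full effect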
VHR inh abs: DUSP3 (human) phosphatase inhibition | P51452 | inhibition, % at 13.3 µM | 290,000 compounds, 0.52% hits | recombinant VHR phosphatase, pNPP absorbance | AID 1654; in the data active = inhibition above about 50%
PrPC TRFRET cf: cell surface PrPC inhibition, TR-FRET confirmation; shares compounds with PrPC TRFRET; cell surface PrPC level; inhibition, % at 13.8 µM; 1,500 compounds, 65% hits; in the data active = inhibition above about 25%
LD9 tox: counter-screen for PrPc inhibitors: cytotoxicity in LD9 cells; shares compounds with PrPC TRFRET; luminescence viability; inhibition, % at 13.8 µM; 1,500 compounds, 29% hits; in the data active = inhibition above about 9.5%
Active calls of the source: *. A selection: hits, their analogues and other compounds. The true share with any hit is near 1.4%.

How did c1ccc(Cn2nnnc2C(c2cccs2)N2CCCCCC2)cc1 (centres undefined) do in these assays?
PrPC TRFRET: 28.5*; BJeLR lethal: 6.7; Sa RN4220 lethal: 8.9; 3CLpro inhibitor: -0.1; ugtP null kill: 1.7; VHR inh abs: 26.8; PrPC TRFRET cf: 21.7; LD9 tox: 1.2

Results for Fc1ccc(-[n+]2nc(Nc3ccccc3)sc2-c2c(Cl)cccc2Cl)cc1 ?
PrPC TRFRET: 1.7; BJeLR lethal: 10.0; 3CLpro inhibitor: -4.2; VHR inh abs: 12.7

How did Cc1cccc(NC(=O)Cn2cc(C(=O)C3CC3)c3ccccc32)c1C do in these assays?
PrPC TRFRET: 31.3*; BJeLR lethal: -0.9; Sa RN4220 lethal: 1.9; 3CLpro inhibitor: -8.7; ugtP null kill: -1.5; VHR inh abs: 27.7; PrPC TRFRET cf: 23.3; LD9 tox: 22.0*

Results for COc1ccc(NC(=O)Nc2cnccn2)c(OC)c1 ?
PrPC TRFRET: 2.8; BJeLR lethal: 8.4; Sa RN4220 lethal: 6.4; 3CLpro inhibitor: 0.6; ugtP null kill: 1.3; VHR inh abs: 30.2

Results for COc1cc(/C=C\C(=O)NCc2ccc3c(c2)cc(C)n3C)cc(OC)c1OC ?
PrPC TRFRET: 68.0*; BJeLR lethal: -2.3; 3CLpro inhibitor: -0.9; VHR inh abs: -3.6; PrPC TRFRET cf: 7.8; LD9 tox: -5.9

How did CC#CCN1c2ccccc2[C@]23CC(C(=O)OC)N(C(=O)c4cc(C)oc4C)C2=NC(C(=O)OC)=C(C(=O)OC)C13 (some centres undefined) do in these assays?
Sa RN4220 lethal: 8.5; ugtP null kill: 6.8

What do the screens show for `CCC(C)C1CNC(=S)N1CCc1cc(C(F)(F)F)cc(C(F)(F)F)c1` (centres undefined)?
Sa RN4220 lethal: -7.3; ugtP null kill: -2.2

How did CC(NC(=O)c1csc2ccccc12)C1CCCO1 (centres undefined) do in these assays?
PrPC TRFRET: 12.7; BJeLR lethal: 2.3; Sa RN4220 lethal: 1.4; 3CLpro inhibitor: 1.3; ugtP null kill: 0.1; VHR inh abs: 8.3

What do the screens show for `O=C(C(=CO)N=Nc1ccccc1Cl)c1ccccc1`?
Sa RN4220 lethal: 11.8; ugtP null kill: 7.3

What do the screens show for `CC(C)c1nc(SCC(=O)Nc2nccs2)c2ccccc2n1`?
PrPC TRFRET: 50.5*; BJeLR lethal: -9.7; Sa RN4220 lethal: 3.1; 3CLpro inhibitor: 0.2; ugtP null kill: -3.5; VHR inh abs: 15.3; PrPC TRFRET cf: 89.6*; LD9 tox: -3.7

Results for CC(C)NC(=S)n1cc(C(=O)c2cc(Cl)cc(Cl)c2O)cn1 ?
PrPC TRFRET: 40.8*; BJeLR lethal: 0.8; Sa RN4220 lethal: 1.1; 3CLpro inhibitor: 1.1; ugtP null kill: 10.2; VHR inh abs: 14.1; PrPC TRFRET cf: 9.7; LD9 tox: -2.7

How did O=C(O)C(Cc1ccccc1)NC(=O)C(c1ccccc1)(c1ccccc1)c1ccccc1 (centres undefined) do in these assays?
Sa RN4220 lethal: 30.0; ugtP null kill: 25.3

How did O=S(=O)(Nc1cccc2cccnc12)c1ccc(S(=O)(=O)N2CCCC2)cc1 do in these assays?
PrPC TRFRET: 37.1*; BJeLR lethal: -3.3; Sa RN4220 lethal: 1.0; 3CLpro inhibitor: 5.7; ugtP null kill: 5.2; VHR inh abs: 13.5; PrPC TRFRET cf: 10.3; LD9 tox: 23.9*

How did Cc1ccc(S(=O)(=O)NCc2ccc3c(c2)cc(C)n3C)cc1 do in these assays?
PrPC TRFRET: 37.4*; BJeLR lethal: -7.6; Sa RN4220 lethal: 3.2; 3CLpro inhibitor: 2.2; ugtP null kill: 1.4; VHR inh abs: 2.4; PrPC TRFRET cf: 5.7; LD9 tox: -3.8

What do the screens show for `COc1ccc(C2=NC(CO)(CO)CO2)cc1`?
PrPC TRFRET: 11.6; BJeLR lethal: -4.5; Sa RN4220 lethal: -1.2; 3CLpro inhibitor: 5.3; ugtP null kill: 0.0; VHR inh abs: 20.8

Results for CCN(CC)c1ncnc2ccc(Br)cc12 ?
PrPC TRFRET: 39.2*; BJeLR lethal: -15.8; Sa RN4220 lethal: -1.0; 3CLpro inhibitor: -1.2; ugtP null kill: 14.1; VHR inh abs: 48.2; PrPC TRFRET cf: 41.5*; LD9 tox: -4.2

How did COc1ccc(NCC(=O)Nc2cc(S(=O)(=O)N3CCOCC3)ccc2N2CCOCC2)c(OC)c1 do in these assays?
PrPC TRFRET: 24.8*; BJeLR lethal: 4.5; Sa RN4220 lethal: 1.5; 3CLpro inhibitor: 1.2; ugtP null kill: 0.2; VHR inh abs: -2.7; PrPC TRFRET cf: -0.1; LD9 tox: -0.4
